Compound activity as filed in PubChem.
MCF10A rereplic = induces DNA re-replication in MCF 10a normal breast cells; MCF 10A DNA re-replication, Hoechst nuclear intensity, 48 h; Potency, µM (highest dose often 46.1 µM), for the others: at the top dose activity, positive = re-replication, most hits filed as activators; 350,000 tested, 2.9% active; AID 624296; further: % of control where 0% means no effect; nearly all actives have a fitted effect of over 50% in size
RGS4 inhibitor = inhibitors of human regulator of G protein signaling 4 | Transcreener GDP fluorescence polarization, RGS4-accelerated GTP hydrolysis | Potency, µM (top dose mostly 114 µM), without a hit: at the top dose activity change, negative = inhibition, usual class: inhibitors | 390,000 tested, 0.039% active; further: on the % scale 0 is the no-effect control and ±100 the full control effect; nearly all actives have a fitted effect of over 75% in size
Target sequence (P49798 whole entry, looked up): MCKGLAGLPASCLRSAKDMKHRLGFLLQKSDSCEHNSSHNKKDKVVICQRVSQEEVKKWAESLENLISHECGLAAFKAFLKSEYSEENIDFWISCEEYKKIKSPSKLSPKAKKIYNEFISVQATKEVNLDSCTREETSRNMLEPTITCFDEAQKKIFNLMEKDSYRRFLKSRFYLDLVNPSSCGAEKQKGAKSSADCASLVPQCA
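MLSMR compounds (23 nl, pin-transferred) preincubated 10 min at room temperature with a 500nM (2x) first reagent, then RGS4 at 900nM (2x) plus Transcreener GDP mix added; fluorescence polarization (620/688 nm) read before and after 90 min at 30 °C.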
TSG101-PTAP inh = blocks PTAP/TSG101 interaction to inhibit HIV-1 budding; Q99816; Potency, µM (titrated, usually from 115 µM), for inactives: at the highest dose activity change, negative = inhibition, hits mostly inhibitors; AID 493005; Fluorescence polarization, FITC-PTAP peptide / Tsg101 binding; 340,000 tested, under 10 active; active means well fitted inhibition curve with a large enough effect in the main read-out, with a control signal flat, not every such curve was filed as active; inconclusive means small, poorly fitted or top-dose-only effect, or effect the other way, or a change in a side signal; inactive means no such curve, though single readings can be large or run the other way; further: % of control where 0% means no effect
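Fluorescence anisotropy tracks displacement of a FITC-tagged PTAP peptide (50 nM) from the Tsg101 binding domain (10 uM), following a 20 min room-temperature incubation at pH 7.5.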
SW480 rerep = DNA re-replication induction in SW480 cells | SW480 DNA re-replication, Hoechst DNA content imaging, 48 h | Potency, µM (doses to about 46.1 µM), without a hit: at the top dose re-replication activation, usual class: activators | 340,000 tested, 1.8% active | AID 624297; further: % of control where 0% means no effect; nearly all actives have a fitted effect of over 55% in size
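Image-based DNA-content assay: after two days of treatment, nuclei were labelled with the DNA dye Hoechst and imaged, and hits were compounds raising the count of nuclei showing high fluorescence intensity.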
KB-3-1 tox = KB-3-1 parental cell cytotoxicity; 400,000 tested, 1.4% active; Potency, µM (series often up to 46.1 µM), most hits filed as cytotoxic; KB-3-1 viability, CellTiter-Glo ATP luminescence, 72 h; further: on the % scale 0 is the no-effect control and ±100 the full control effect; nearly all actives have a fitted effect of over 60% in size
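Luminescent ATP read-out (CellTiter-Glo) measures survival of drug-naive KB-3-1 cells after 72 h compound exposure at 37 °C. Titration series was screened from lowest to highest concentration, with DMSO vehicle plates as background controls.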
KB-V1 MDR tox = KB-V1 MDR subline cytotoxicity; KB-V1 MDR cells viability, CellTiter-Glo, 72 h; Potency, µM (titrated, usually from 46.1 µM), hits mostly cytotoxic; 400,000 tested, 3.4% active; AID 1347076; further: on the % scale 0 is the no-effect control and ±100 the full control effect; nearly all actives have a fitted effect of over 60% in size
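Luminescent ATP read-out (CellTiter-Glo, 10 min) measures survival of drug-selected KB-V1 MDR cells after 72 h, 37 degrees C compound exposure. Medium: phenol-red-free DMEM, 10% FBS. Values from fitted concentration-response curves.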
* marks the source's active call; other numbers are inactive results; i = inactive; ? = inconclusive; · = no result given; ! = a repeat was not active; [ ] = another dose, or the depositor's remark. This is a sample that favours compounds with a hit; in the whole collection about 6.6% have one here. Unless noted, the call rests on the fitted dose curve; in most records, active means well fitted curve in the direction sought with a large enough effect; inconclusive means small, poorly fitted or top-dose-only effect, or another doubt; inactive means no such curve, though single readings can be large; an effect the other way counts as inactive or inconclusive. Potency means the concentration at half of the fitted maximal effect.

SMILES	MCF10A rereplic	RGS4 inhibitor	TSG101-PTAP inh	SW480 rerep	KB-3-1 tox	KB-V1 MDR tox
CCC1(C)Cc2ccccc2-c2nc(NN)[nH]c(=O)c21 (centres undefined)	8%	-19%	-1%	-13%	i	i
Cc1ccc(S(=O)(=O)Nc2cccc3cccnc23)c([N+](=O)[O-])c1	?	-9%	-7%	18µM*	?	?
Clc1ccc(-c2ccc(C=Nc3ccc(N4CCOCC4)cc3)o2)c(Cl)c1	11%	8%	-1%	0%	i	i
CC(=O)NC1=NN(C(C)=O)C(C)(c2cccs2)S1 (centres undefined)	1.3µM*	13%	-3%	12µM*	?	i
CC(C)OC(=O)c1ccc(NCc2cc(O)ccc2O)cc1	?	-40%	-7%	?	?	?
Cc1c(NC(=O)C(F)(F)F)ccc2nc3c(=O)n(C)c(=O)n(C)c3nc12	·	2%	·	·	i	13µM*
CCOC(=O)c1sc(NC(=O)CSc2nnnn2-c2ccc(C)c(C)c2)nc1C	5.8µM*	-5%	0%	1%	i	i
O=S(=O)(c1ccc(Cl)c(NC(=S)N/N=C/c2ccc(O)cc2)c1)N1CCOCC1	?	?	-1%	18µM*	?	21µM*
Clc1ccc(CO/N=C/c2c(-c3ccccc3)nc3n2CCS3)c(Cl)c1	?	-17%	-8%	5%	i	15µM*
N=c1c(C(=O)NCC2CCCO2)cc2c(=O)n3ccccc3nc2n1C1CCCCC1 (centres undefined)	15µM*	-4%	4%	?	i	i
Cc1nn(-c2ccccc2)c2nc(N)c(C#N)c(-c3ccc(F)cc3)c12	16µM*	-30%	-2%	14%	i	i
Cc1cc(OCCCSc2nc(-c3ccc(C(C)(C)C)cc3)nc3cc(=O)[nH]n23)ccc1Cl	·	-47%	·	·	·	·
CO/N=C/c1ccc(N2CCN(C(=O)c3ccc(Cl)cc3Cl)CC2)c([N+](=O)[O-])c1	11%	9%	-7%	15%	13µM*	2.6µM*
Nc1n[nH]c2c1C1(CCCCC1)Cc1ccccc1-2	6%	-33%	-2%	5%	i	?
COc1ccc(NC(=O)c2ccco2)cc1NC(=O)c1cccc(C)c1OC	·	-41%	·	·	i	?
Cc1cc(C)c(NC(=O)CSc2nc3ccccc3nc2N2CCCCC2)c(C)c1	·	-3%	·	·	i	?
CCc1ccc(NC(=O)C(=O)NCCc2sc(-c3ccc(C)cc3)nc2C)cc1	·	11%	·	·	i	i
CCOc1cc(/C=C2\C(=O)ON=C2c2ccccc2)cc(Br)c1O	9.2µM*	?	14%	?	?	?
Cc1ccc(C)c(NC(=O)CC2NCCNC2=O)c1 (centres undefined)	·	1%	·	·	?	i
O=C(CCN1CCc2ccccc2C(c2ccccc2)C1)c1ccc2c(c1)OCCO2 (centres undefined)	5.2µM*	-100%[11.4 µM]	3%	?	?	?
Cc1cc(C(=O)CN2C(=O)C(=O)N(CCC3=CCCCC3)C2=O)c(C)n1C	17%	-27%	-7%	1%	i	23µM*
CC(C)(C)OC(=O)N1CCC(c2c(C(=O)NCCN3CCC(Cc4ccccc4)CC3)cnn2-c2ccccc2)CC1	·	-48%	·	·	i	?
Cc1ccc(-c2cc(C(=O)NNC(=O)c3csc(N4CCOCC4)n3)c3ccccc3n2)cc1	1%	-16%	-7%	6%	i	i
COc1ccccc1Nc1nc(-c2ccccc2O)nc2ccccc12	7%	1%	2%	22%	i	i
O[C@@H]1CN(CC2CCCCC2)[C@@H](c2ccccc2)C[C@H]1n1cc(C2CC2)nn1	·	·	·	·	21µM*	?
